Experiment [1] addresses Cytochrome P450 2D6 (Homo sapiens) (UniProt P10635). The experiment in a line: Cytochrome P450 family 2 subfamily D member 6 (CYP2D6) small molecule antagonists: luciferase biochemical (cell-free) qHTS assay (AID 1645840; active = well fitted curve in the direction sought with a large enough effect in the repeat runs; an effect the other way counts as inactive or inconclusive; note: nearly all actives have a fitted effect of over 55% in size; for activity change, negative = inhibition: series mostly up to about 57 µM). The essentials: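 P450-Glo CYP2D6 system: proluciferin substrate converted by enzyme to luciferin, read by luminescence proportional to activity. Enzyme-substrate mix with compound 10 min at room temperature, then NADPH regeneration 1 h before detection reagent.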
For orientation: In qHTS, concentration-response curves come from the screen itself.

For experiment [2], the target named is Cytochrome P450 2C9 (Homo sapiens) (UniProt P11712). The experiment in a line: Cytochrome P450 family 2 subfamily C member 9 (CYP2C9) small molecule antagonists: luciferase biochemical (cell-free) qHTS assay (AID 1645842; active = well fitted curve in the direction sought with a large enough effect in the repeat runs; an effect the other way counts as inactive or inconclusive; note: nearly all actives have a fitted effect of over 55% in size; for activity change, negative = inhibition: series mostly up to about 57 µM). The essentials: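 P450-Glo CYP2C9 system: proluciferin substrate with enzyme in mix containing 0.4% BSA, 10 min at room temperature, then NADPH regeneration solution added and incubated 1 h at 37C. Detection reagent stopped reaction; luminescence read after 20 min as RLU.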
Sequence of Cytochrome P450 2C9 (Homo sapiens) (P11712 whole entry, looked up): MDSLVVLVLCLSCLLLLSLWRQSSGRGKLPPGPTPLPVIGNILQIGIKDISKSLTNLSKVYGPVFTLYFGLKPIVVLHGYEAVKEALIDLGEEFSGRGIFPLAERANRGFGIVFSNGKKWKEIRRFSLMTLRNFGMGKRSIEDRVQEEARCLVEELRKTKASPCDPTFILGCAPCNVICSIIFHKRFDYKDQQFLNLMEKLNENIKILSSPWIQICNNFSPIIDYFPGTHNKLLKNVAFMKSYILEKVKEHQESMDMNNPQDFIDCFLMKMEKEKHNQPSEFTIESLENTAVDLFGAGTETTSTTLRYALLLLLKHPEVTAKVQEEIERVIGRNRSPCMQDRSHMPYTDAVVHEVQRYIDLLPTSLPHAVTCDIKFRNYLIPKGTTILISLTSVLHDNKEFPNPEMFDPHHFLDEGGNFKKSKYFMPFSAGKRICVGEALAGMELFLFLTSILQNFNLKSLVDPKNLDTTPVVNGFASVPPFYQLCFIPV

The nature of experiment [3]: Primary qHTS for inhibitors of nuclear receptor binding SET domain protein 2 (NSD2) in an isogenic RCH-ACV NSD2 p.E1099K mutant (9B) (AID 1645876). Note: nearly all actives have a fitted effect of over 70% in size.
Experiment [4] is described as follows: Primary qHTS for inhibitors of nuclear receptor binding SET domain protein 2 (NSD2) in an RCH-ACV wild type WT cells (2C) (AID 1645877). Note: nearly all actives have a fitted effect of over 70% in size.

Values joined by “and” are separate entries in the source; they are usually repeats but may differ in a detail not shown here. Equal entries are not always repeated. Inconclusive results are not listed. Some structures have more than one record in an assay (separate samples or runs), and their calls can disagree. Active and inactive are the calls of the source. Unless noted, calls come from the whole dose curve; as a rule, active = well fitted curve in the direction sought with a large enough effect; inconclusive = small, poorly fitted or top-dose-only effect, or another doubt; inactive = no such curve, though single readings can be large; an effect the other way counts as inactive or inconclusive.
% is set by controls: 0 for no effect and ±100 for the full control effect; potency is the fitted concentration of half-maximal effect.

Sequence of Cytochrome P450 2D6 (Homo sapiens) (P10635 whole entry, looked up): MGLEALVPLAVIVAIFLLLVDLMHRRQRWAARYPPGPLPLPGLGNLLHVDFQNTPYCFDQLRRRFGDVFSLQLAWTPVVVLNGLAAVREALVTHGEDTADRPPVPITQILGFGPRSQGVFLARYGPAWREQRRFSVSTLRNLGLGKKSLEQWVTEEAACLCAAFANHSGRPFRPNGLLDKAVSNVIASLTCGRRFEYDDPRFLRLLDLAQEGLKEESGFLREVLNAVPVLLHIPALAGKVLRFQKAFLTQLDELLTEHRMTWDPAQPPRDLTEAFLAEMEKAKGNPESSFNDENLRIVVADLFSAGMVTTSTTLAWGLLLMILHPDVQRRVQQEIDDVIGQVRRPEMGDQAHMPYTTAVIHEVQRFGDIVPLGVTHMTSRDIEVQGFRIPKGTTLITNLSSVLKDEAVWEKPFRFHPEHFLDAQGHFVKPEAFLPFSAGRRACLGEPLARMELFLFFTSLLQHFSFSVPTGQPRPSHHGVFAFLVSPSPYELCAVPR

As to `CN1CCC(Nc2nc(Nc3ccc(Oc4ccccc4)cc3)c3c(=O)[nH]cc(Br)c3n2)CC1`, the Potency in experiment [1] is 5.35 µM (active); in experiment [2] it was 16.9 µM (active); in experiment [3] it was 1.83 µM (active); in experiment [4], 916 nM (active).
Consider `Cc1ccc(NC(=O)Nc2cc(C(F)(F)F)ccc2F)cc1Nc1ccc2c(c1)NC(=O)/C2=C\c1ccc[nH]1`, for which the Potency result in experiment [1] and in experiment [2] was “inactive” each time. The Potency in experiment [3] was 11.5 µM (active) and 16.6 µM (active); in experiment [4], 20500 nM (active).
As for `Cc1nc(C)c(-c2ccc(C3CCC(CC(=O)O)CC3)cc2)nc1C(N)=O` (stereo unspecified), the Potency result in experiment [1], in experiment [2], in experiment [3] and in experiment [4] was “inactive” in each case.
Turning to `COc1ncc(Nc2ncc([C@H](C)N3CCN(S(C)(=O)=O)CC3)cc2-c2nc(C)nc(N)n2)cc1F`, the Potency entry in experiment [1] is “inactive”. Also, the Potency in experiment [2] was 12 µM (active); in experiment [3], 5.8 nM (active) and 5.9 nM (active); in experiment [4], 57.8 nM (active) and 8.3 nM (active).
With `CCCCCCOc1cc2c(cc1N(C)c1ncc(C(=O)O)cn1)C(C)(C)CCC2(C)C`, the Potency in experiment [1] was 10.7 µM (active). The Potency result in experiment [2], in experiment [3] and in experiment [4] was “inactive” throughout.
As for `COc1cc2c(cc1OC)-c1[nH]nc(Nc3cccc(F)c3)c1C2`, the Potency in experiment [1] is 21.3 µM (active); in experiment [2], 8.49 µM (active); in experiment [3] it was 0.0916 µM (active); in experiment [4], 57.8 nM (active).
As to `O=C(O)C1CN(Cc2ccc(-c3nc4cc(Cc5ccccc5F)ccc4s3)c(F)c2)C1`, the activity change, negative = inhibition in experiment [1] is 8.94% [at 11.5 µM] (inactive); in experiment [2], -11.3% [at 11.5 µM] (inactive). Moreover, the activity change, negative = viability loss in experiment [3] is 0.892% [at 9.23 µM] (inactive). The activity change, negative = cell killing in experiment [4] was 2.02% [at 9.23 µM] (inactive).
As to `Cn1cc(S(=O)(=O)c2ccc(Cl)cc2)c2cccc(N3CCNCC3)c21`, the Potency in experiment [1] was 13.5 µM (active); in experiment [2] it was 8.49 µM (active); in experiment [3] it was 18.3 µM (active); in experiment [4], 11500 nM (active).
For `Cc1cc(C(=O)N2CCCCc3ccccc32)ccc1CNC(=O)N1CCC[C@H]1C(=O)N(C)C`, the Potency result in experiment [1], in experiment [2], in experiment [3] and in experiment [4] was “inactive” in each case.
In the case of `CC1CCCCN1S(=O)(=O)c1ccc(N2CCCC2=O)cc1` (stereo unspecified), the Potency entry in experiment [1], in experiment [3] and in experiment [4] was “inactive” in each case. For the same compound, the Potency in experiment [2] is 15.1 µM (active).
`Cc1cccc(C)c1-n1c(=O)c2cnc(Nc3ccc(N4CCN(C)CC4)cc3)nc2n2c3ccccc3nc12`: the Potency result in experiment [1] was “inactive”. Further, the Potency in experiment [2] is 8.49 µM (active); in experiment [3] it was 0.205 µM (active); in experiment [4] it was 258 nM (active).
For `CC1CCN(C(=O)CC#N)CC1N(C)c1ncnc2[nH]ccc12` (stereo unspecified) the same measures were “inactive”, 23.9 µM (active), “inactive” and “inactive”.
Take `Nc1ccc(-c2cccc3c(=O)cc(N4CCOCC4)oc23)cc1`: the Potency entry in experiment [1] is “inactive”. The Potency in experiment [2] is 9.52 µM (active); in experiment [3], 1.63 µM (active); in experiment [4], 1830 nM (active).
The matching figures for `c1ccc(-c2ncc(CN3CCN(c4ncccn4)CC3)[nH]2)cc1`: 0.952 µM (active), 2.13 µM (active), “inactive” and “inactive”.
The matching figures for `CN(C)C1CCN(C(=O)c2ccc(NC(=O)Nc3ccc(-c4nc(N5CCOCC5)nc(N5CCOCC5)n4)cc3)cc2)CC1`: “inactive”, “inactive”, 0.0417 µM (active) and 33.2 nM (active).
Consider `CCC(CC)C(=O)Nc1sc2c(c1C#N)CCC(C(C)(C)CC)C2` (stereo unspecified), for which the Potency entry in experiment [1], in experiment [3] and in experiment [4] was “inactive” in each case. Also, the Potency in experiment [2] is 5.35 µM (active).
As to `Cc1cc(C(N)=O)ccc1-n1c(CCC(=O)O)ccc1-c1ccc(-n2ccnc2)cc1`, the results for the Potency in experiment [1] and in experiment [2] were 0.952 µM (active) and 3.38 µM (active), respectively. For the same compound, the Potency entry in experiment [3] and in experiment [4] was “inactive” each time.
Turning to `C#CCN(Cc1cc2c(=O)[nH]c(C)nc2cc1Br)c1ccc(C(=O)NCc2cccnc2)cc1`, the Potency entry in experiment [1] and in experiment [3] was “inactive” in each case. Further, the results for the Potency in experiment [2] and in experiment [4] were 3.01 µM (active) and 2.3 nM (active), respectively.
As for `CCC(COC)n1nnc2c(Nc3ccc(OC)cc3C)nc(C)cc21` (stereo unspecified), the Potency in experiment [1] was 10.7 µM (active); in experiment [2] it was 7.56 µM (active). Further, the Potency entry in experiment [3] and in experiment [4] was “inactive” throughout.
Regarding `CC1(C)CC(NC(=O)C(=O)Nc2ccc(Br)cc2)CC(C)(C)N1`, the Potency entry in experiment [1] and in experiment [2] was “inactive” in each case. Besides, the figures for the Potency in experiment [3] and in experiment [4] were 8.17 µM (active) and 5780 nM (active), respectively.
Consider `O=C(O)c1ccccc1NC(=O)N1CCC(c2ccccc2C(F)(F)F)CC1`, for which the Potency result in experiment [1], in experiment [3] and in experiment [4] was “inactive” throughout. For the same compound, the Potency in experiment [2] was 0.849 µM (active).
Take `O=C(Cc1ccc(-c2ccccc2)cc1)NC1CCC1`: the Potency result in experiment [1], in experiment [3] and in experiment [4] was “inactive” in each case. The Potency in experiment [2] is 6.74 µM (active).
Take `Cc1cc(C)c(CNC(=O)c2cc(-c3ccc(CN4CCOCC4)cc3)cc3c2cnn3C2CCCC2)c(=O)[nH]1`: the Potency result in experiment [1] is “inactive”. The Potency in experiment [2] was 2.39 µM (active); in experiment [3], “inactive and 18.6 µM (active)”; in experiment [4] it was “inactive and 18.6 µM (active)”.
Consider `C[C@@H]1CN(Cc2ncccn2)C[C@H]1c1nc2c(cnn2C2CCOCC2)c(=O)[nH]1`, for which the Potency result in experiment [1], in experiment [2], in experiment [3] and in experiment [4] was “inactive” in each case.
